In PubChem BioAssay (EPA / NIEHS) one finds outcome and AC50 data, which are given here for seven compounds.

A short description of assay [1]: APR_HepG2_NuclearSize_72hr: Apredica 72-hour HepG2 Assay for Nuclear Size (AID 2282925). As to conditions: high-content imaging, actives raise or lower the signal. In outline: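 Nuclear size was read by high-content imaging of Hoechst 33342 stain after formaldehyde fixation. Compounds ran 72 h on HepG2 at 0.39 to 200 uM, with final DMSO 0.5% v/v. Curves fitted both directions relative to DMSO control.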

Assay [2] is described as follows: ATG_CRE_CIS: Attagene CIS-FACTORIAL HepG2 Assay for human cAMP Responsive Element (CRE) binding protein 3 (AID 2282926). As to conditions: HepG2 CRE cis-reporter, Attagene multiplexed mRNA; actives raise or lower the signal. In outline: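 Liver-derived HepG2, transfected with a CRE-containing reporter panel, exposed 24 h; transcript levels sized and quantified by capillary electrophoresis of labelled amplicons; signal changes either way referenced to vehicle.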

Assay [3] in a line: ATG_CMV_CIS: Attagene CIS-FACTORIAL HepG2 Assay for human CMV (Internal Marker) (AID 2282928).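 Note: endpoint acts as a background internal control marker rather than a target.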 As to conditions: HepG2 CMV promoter reporter, transcription factor profiling; actives raise or lower the signal. The essentials:
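24 h chemical treatment, HepG2 with transient multi-reporter transfection; RNA → oligo(dT) RT → PCR → 6-FAM extension → HpaI digest → CE fluorescence. Bidirectional fit, DMSO negative control.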

Assay [4] can be described thus: ATG_DR4_LXR_CIS: Attagene CIS-FACTORIAL HepG2 Assay for human Liver X Receptor (LXR), DR4 submotif (AID 2282929). As to conditions: HepG2 Attagene DR4 cis-reporter, mRNA transcription; actives raise or lower the signal. In outline: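 HepG2 cells were transiently transfected with multiple cis-regulated reporter units and dosed for 24 hours. The DR4 reporter mRNA was quantified by RT-PCR, 6-FAM labelling and capillary electrophoresis. Bidirectional fits used DMSO as baseline.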

The target of assay [5] is Aryl hydrocarbon receptor (Homo sapiens) (UniProt P35869). Nature of the assay: ATG_Ahr_CIS: Attagene CIS-FACTORIAL HepG2 Assay for human Aryl Hydrocarbon Receptor (Ahr) (AID 2282930). To be noted: HepG2 AhR cis-factorial reporter transcription; actives raise or lower the signal. The essentials:
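Reporter mRNA levels, quantified by RT-PCR and fluorescent capillary electrophoresis, reflect endogenous AhR transcriptional activity in HepG2 cells carrying transfected cis-promoter reporter constructs. Readout at 24 h post-dose; gain or loss fitted against DMSO baseline.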

The nature of assay [6]: ATG_AP_1_CIS: Attagene CIS-FACTORIAL HepG2 Assay for human Activator Protein 1 (AP-1) (AID 2282931). To be noted: HepG2 Attagene cis-factorial AP-1 reporter mRNA; actives raise or lower the signal. The essentials: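 HepG2 cells transiently transfected with cis-element-driven reporter transcription units, dosed for 24 hours. Reporter mRNA measured by RT-PCR, 6-FAM labelling, HpaI digestion and capillary electrophoresis. Bidirectional fitting against DMSO baseline.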

Assay [7] can be described thus: ATG_AP_2_CIS: Attagene CIS-FACTORIAL HepG2 Assay for human Activator Protein 2 (AP-2) (AID 2282932). As to conditions: HepG2 AP-2 cis-reporter, Attagene transcription factor profiling; actives raise or lower the signal. The essentials: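 Endogenous transcription factor activity is reported through transfected multiplex reporter constructs in HepG2, after 24 h of compound exposure. Transcripts were quantified by RT-PCR and capillary electrophoresis of fluorescent fragments. Bidirectional fit against DMSO.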

Assay [8] is described as follows: ATG_BRE_CIS: Attagene CIS-FACTORIAL HepG2 Assay for human Bone Morphogenetic Protein (BMP) Response Element (BRE) (AID 2282933). To be noted: HepG2 BMP response element reporter, Attagene transcription factor profiling; actives raise or lower the signal. The essentials: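 Endogenous transcription factor activity at a BMP response element was monitored in transfected HepG2 cells 24 h after dosing. Fluorescent RT-PCR products were resolved by capillary electrophoresis, and activity was fitted in both directions versus DMSO.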

Assay [9] deals with Retinoic acid receptor alpha (Homo sapiens) (UniProt P10276). Briefly: ATG_DR5_RAR_CIS: Attagene CIS-FACTORIAL HepG2 Assay for human Retinoic Acid Receptor Alpha (RARE), DR5 submotif (AID 2282934).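 For AC50: reporter responds to endogenous RAR alpha beta and gamma in HepG2 not RARA alone.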 To be noted: HepG2 Attagene cis-factorial RARE DR5 reporter, mRNA; actives raise or lower the signal. The essentials: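 Reporter transcripts from a DR5-regulated unit, measured via RT-PCR plus capillary electrophoresis, reflect endogenous RAR activity in transiently transfected human HepG2 liver cells. Exposure lasted 24 h; gain or loss of signal scored against DMSO.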
Retinoic acid receptor alpha (Homo sapiens), sequence (P10276 whole entry, looked up): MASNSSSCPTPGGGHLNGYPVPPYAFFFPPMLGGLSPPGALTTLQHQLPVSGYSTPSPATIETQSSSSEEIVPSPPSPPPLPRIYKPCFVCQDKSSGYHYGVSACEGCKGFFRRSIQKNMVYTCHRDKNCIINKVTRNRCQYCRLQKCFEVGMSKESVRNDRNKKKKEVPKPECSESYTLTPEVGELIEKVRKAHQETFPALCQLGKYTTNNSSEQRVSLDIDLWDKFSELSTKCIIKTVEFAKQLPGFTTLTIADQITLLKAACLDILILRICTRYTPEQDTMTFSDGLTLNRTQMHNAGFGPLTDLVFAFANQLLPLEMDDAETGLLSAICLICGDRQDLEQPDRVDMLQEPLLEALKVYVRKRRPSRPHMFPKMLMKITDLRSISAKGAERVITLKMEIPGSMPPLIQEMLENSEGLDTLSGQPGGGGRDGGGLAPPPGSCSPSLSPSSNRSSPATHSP

Assay [10] deals with Transcription factor E2F1 (Homo sapiens) (UniProt Q01094). Nature of the assay: ATG_E2F_CIS: Attagene CIS-FACTORIAL HepG2 Assay for human E2F Transcription Factor 1 (AID 2282935). As to conditions: HepG2 Attagene cis-reporter, E2F reporter RNA transcripts; actives raise or lower the signal. The essentials: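 Gain or loss of reporter transcript, fitted against DMSO, reflects E2F1-driven transcription. Transiently transfected HepG2 dosed 24 h before RNA isolation. Quantified by fluorescent RT-PCR products separated by capillary electrophoresis.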
Transcription factor E2F1 (Homo sapiens), sequence (Q01094 whole entry, looked up): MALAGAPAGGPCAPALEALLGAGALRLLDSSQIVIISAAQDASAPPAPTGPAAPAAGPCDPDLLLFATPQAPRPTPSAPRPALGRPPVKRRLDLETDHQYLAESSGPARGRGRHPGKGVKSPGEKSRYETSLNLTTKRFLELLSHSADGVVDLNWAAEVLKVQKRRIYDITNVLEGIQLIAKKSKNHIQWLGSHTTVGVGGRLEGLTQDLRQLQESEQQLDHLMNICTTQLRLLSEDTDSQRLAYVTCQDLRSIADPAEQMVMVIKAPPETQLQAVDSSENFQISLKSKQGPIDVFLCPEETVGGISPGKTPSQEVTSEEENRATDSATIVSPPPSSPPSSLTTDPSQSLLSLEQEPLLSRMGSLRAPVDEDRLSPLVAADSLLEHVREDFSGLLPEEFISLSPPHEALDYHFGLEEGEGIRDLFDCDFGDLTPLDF

Assay [11] is described as follows: ATG_E_Box_CIS: Attagene CIS-FACTORIAL HepG2 Assay for human Enhancer Box (E-box) (AID 2282936). To be noted: HepG2 E-box cis-reporter transcription, actives raise or lower the signal. In outline:
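E-box-driven reporter transcripts measured in transiently transfected HepG2 after 24 h exposure: RNA reverse-transcribed, PCR-amplified, fluorescently labelled, digested and resolved by capillary electrophoresis. Gain or loss relative to DMSO.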

The nature of assay [12]: ATG_M_61_CIS: Attagene CIS-FACTORIAL HepG2 Assay for M61 Transcription Factor (Internal Marker) (AID 2282937). To be noted: HepG2 Attagene CIS-FACTORIAL M61 internal marker reporter; actives raise or lower the signal. In outline:
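HepG2 cells transiently transfected with multiplexed cis-promoter reporter units reporting endogenous transcription factor activity, measured 24 h after dosing. Reporter mRNA quantified by RT-PCR and capillary electrophoresis; bidirectional fit against DMSO baseline.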

Assay [13] can be described thus: ATG_EGR_CIS: Attagene CIS-FACTORIAL HepG2 Assay for human Early Growth Response 1 (EGR1) (AID 2282938). As to conditions: HepG2 Attagene CIS-FACTORIAL EGR reporter mRNA; actives raise or lower the signal. The essentials: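 HepG2 cells transiently transfected with cis-element-driven multiplexed reporter units, dosed for 24 h. EGR1-element reporter mRNA quantified by RT-PCR, 6-FAM labelling, HpaI digestion and capillary electrophoresis; bidirectional fit versus DMSO.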

Assay [14] is described as follows: ATG_M_19_CIS: Attagene CIS-FACTORIAL HepG2 Assay for M19 Transcription Factor (Internal Marker) (AID 2282939). As to conditions: HepG2 Attagene CIS-FACTORIAL M19 internal marker reporter; actives raise or lower the signal. In outline:
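Background-control endpoint from a multiplexed HepG2 reporter panel. Cells carrying cis-regulated reporter constructs are treated 24 h, then reporter transcripts are amplified, fluorescently labelled and sized by capillary electrophoresis. DMSO defines baseline.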

The nature of assay [15]: ATG_ERE_CIS: Attagene CIS-FACTORIAL HepG2 Assay for Estrogen Response Element (ERE) (AID 2282940). As to conditions: HepG2 ERE cis-reporter, Attagene RNA transcript; actives raise or lower the signal. The essentials:
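Cells used were human hepatoma HepG2, transfected with multiple reporter transcription units under cis-regulatory promoters. Reporter mRNA, read 24 h post-dosing via fluorescent RT-PCR products on capillary electrophoresis, was fitted bidirectionally relative to DMSO.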

Assay [16] can be described thus: ATG_Ets_CIS: Attagene CIS-FACTORIAL HepG2 Assay for human Erythroblast Transformation Specific (ETS) (AID 2282941). As to conditions: HepG2 ETS cis-reporter transcription, actives raise or lower the signal. In outline:
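Cis-regulated reporter mRNA induction in HepG2 (transient transfection), 24 h exposure, RT-PCR plus capillary electrophoresis detection; DMSO serves as negative control and baseline.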

In assay [17] the target is Hepatocyte nuclear factor 3-beta (Homo sapiens) (UniProt Q9Y261). Briefly: ATG_FoxA2_CIS: Attagene CIS-FACTORIAL HepG2 Assay for human Forkhead box A2 (FOXA2) (AID 2282942). To be noted: HepG2 cis-reporter transcription factor activity, 24 h; actives raise or lower the signal. In outline:
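HepG2 transiently transfected with a multiplexed cis-promoter reporter library read endogenous FOXA2 activity. After 24 h compound exposure, reporter mRNA was quantified by RT-PCR, HpaI digestion and capillary electrophoresis. Bidirectional fit against DMSO.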

The nature of assay [18]: ATG_FoxO_CIS: Attagene CIS-FACTORIAL HepG2 Assay for human Forkhead box O (FoxO) (AID 2282943). To be noted: HepG2 Attagene cis-reporter, FoxO element, mRNA; actives raise or lower the signal. The essentials:
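Endogenous transcription factor activity read from multiplexed cis-promoter reporter transcripts in transiently transfected HepG2, 24 h after dosing. Reporter RNA measured via RT-PCR plus capillary electrophoresis of FAM-labeled products; gain or loss relative to DMSO.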

Assay [19] can be described thus: ATG_GATA_CIS: Attagene CIS-FACTORIAL HepG2 Assay for human GATA Binding Protein (AID 2282944). To be noted: HepG2 GATA cis-element reporter, Attagene multiplex mRNA; actives raise or lower the signal. In outline:
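Endogenous transcription factor activity was captured through cis-promoter-driven reporters in transfected HepG2 cells. After 24 h exposure, reporter transcripts were quantified by RT-PCR with fluorescent capillary electrophoresis, and responses fitted both directions against DMSO.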

The target of assay [20] is CCAAT/enhancer-binding protein beta (Homo sapiens) (UniProt P17676). Briefly: ATG_C_EBP_CIS: Attagene CIS-FACTORIAL HepG2 Assay for human CCAAT/Enhancer Binding Protein (C/EBP) beta (AID 2282927). To be noted: HepG2 Attagene cis-factorial transcription factor reporter; actives raise or lower the signal. The essentials:
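Endogenous C/EBPb-driven reporter transcripts measured in transfected human HepG2 cells at 24 h via RT-PCR and capillary electrophoresis of labelled fragments. Activity fitted in both directions relative to DMSO baseline.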

Active and inactive are the calls of the source. Rule for the calls: active = hit-call score of the fitted dose curve at least 0.9, where 1 is the maximum; inactive = score below 0.9.

CCAAT/enhancer-binding protein beta (Homo sapiens), sequence (P17676 whole entry, looked up, the tested form may be a part): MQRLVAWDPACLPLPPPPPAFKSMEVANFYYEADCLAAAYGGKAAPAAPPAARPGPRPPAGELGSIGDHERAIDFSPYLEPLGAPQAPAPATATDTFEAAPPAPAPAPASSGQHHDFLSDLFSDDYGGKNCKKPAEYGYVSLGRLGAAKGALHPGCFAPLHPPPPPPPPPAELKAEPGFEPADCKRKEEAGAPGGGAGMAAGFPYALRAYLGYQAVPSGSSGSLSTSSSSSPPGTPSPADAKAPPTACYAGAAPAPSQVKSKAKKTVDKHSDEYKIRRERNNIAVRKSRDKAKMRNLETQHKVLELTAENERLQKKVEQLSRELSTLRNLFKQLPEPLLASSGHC
Aryl hydrocarbon receptor (Homo sapiens), sequence (P35869 whole entry, looked up): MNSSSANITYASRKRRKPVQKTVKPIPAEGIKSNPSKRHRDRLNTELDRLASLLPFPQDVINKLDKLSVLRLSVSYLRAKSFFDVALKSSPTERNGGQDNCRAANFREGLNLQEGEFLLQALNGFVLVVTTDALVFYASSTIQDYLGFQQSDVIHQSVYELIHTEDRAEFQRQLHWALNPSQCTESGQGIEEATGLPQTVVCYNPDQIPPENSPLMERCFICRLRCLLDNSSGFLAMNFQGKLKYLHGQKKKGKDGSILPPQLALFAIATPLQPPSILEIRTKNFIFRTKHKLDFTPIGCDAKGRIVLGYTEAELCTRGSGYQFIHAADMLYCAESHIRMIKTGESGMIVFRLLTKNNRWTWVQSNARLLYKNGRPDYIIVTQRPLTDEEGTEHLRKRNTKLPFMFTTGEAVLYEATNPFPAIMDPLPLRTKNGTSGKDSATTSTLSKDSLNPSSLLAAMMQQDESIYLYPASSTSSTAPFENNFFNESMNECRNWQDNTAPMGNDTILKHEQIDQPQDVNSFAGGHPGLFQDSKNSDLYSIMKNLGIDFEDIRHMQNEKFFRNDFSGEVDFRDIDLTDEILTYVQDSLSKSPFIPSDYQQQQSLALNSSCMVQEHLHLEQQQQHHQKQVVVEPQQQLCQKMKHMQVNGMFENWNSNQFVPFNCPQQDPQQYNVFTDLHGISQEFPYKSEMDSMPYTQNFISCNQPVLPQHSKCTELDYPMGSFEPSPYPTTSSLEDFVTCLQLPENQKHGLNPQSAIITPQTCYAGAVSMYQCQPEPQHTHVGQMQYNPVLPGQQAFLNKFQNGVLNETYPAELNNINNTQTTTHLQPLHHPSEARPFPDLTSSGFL
Hepatocyte nuclear factor 3-beta (Homo sapiens), sequence (Q9Y261 whole entry, looked up): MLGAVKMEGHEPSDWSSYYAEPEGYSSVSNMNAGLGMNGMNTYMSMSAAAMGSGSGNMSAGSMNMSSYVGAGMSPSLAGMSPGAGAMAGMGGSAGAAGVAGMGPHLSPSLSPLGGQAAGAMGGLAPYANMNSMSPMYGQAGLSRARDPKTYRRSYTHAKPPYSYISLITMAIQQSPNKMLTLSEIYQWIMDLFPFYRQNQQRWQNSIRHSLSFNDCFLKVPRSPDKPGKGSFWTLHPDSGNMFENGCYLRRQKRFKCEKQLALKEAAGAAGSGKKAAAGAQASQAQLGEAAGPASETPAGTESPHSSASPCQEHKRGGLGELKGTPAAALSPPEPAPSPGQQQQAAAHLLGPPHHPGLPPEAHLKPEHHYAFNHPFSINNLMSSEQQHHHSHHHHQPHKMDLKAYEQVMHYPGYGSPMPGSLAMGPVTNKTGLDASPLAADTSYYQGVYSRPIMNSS

As to `Nc1ccc2c(c1)C(=O)c1ccccc1C2=O`, the outcome in assay [1], in assay [2], in assay [3], in [4], in assay [5] and in [6] was inactive. Moreover, the compound was called inactive in assay [7], in assay [8], in [9], in [10], in [11] and in [12]. Further, the outcome in assay [13], in [14], in assay [16], in assay [17], in assay [18] and in assay [19] was inactive. Besides, the AC50 – broadly, the concentration giving half of the maximal activity seen – in assay [15] is 7.14 µM (active).
With `CCc1c(C(=O)NN2CCCCC2)nn(-c2ccc(Cl)cc2Cl)c1-c1ccc(Br)cc1`, the outcome in assay [1], in assay [2], in assay [5], in assay [7], in assay [8] and in assay [10] was inactive. Also, the result in [11], in assay [12], in assay [14], in assay [16], in assay [17] and in assay [18] was inactive. Also, the outcome in assay [19] was inactive. Also, the AC50 in [3] is 6.36 µM (active); in assay [4], 1.91 µM (active); in [6], 3.93 µM (active); in assay [9], 2.16 µM (active); in assay [13], 3.12 µM (active); in assay [15], 6.06 µM (active).
Turning to `CNCc1cc(F)ccc1Oc1ccc(Cl)c(Cl)c1`, the AC50 in assay [1] is 103 µM (active). Further, the call in assay [2], in assay [20], in [3], in [4], in [5] and in assay [6] was inactive. Further, the result in [7], in [8], in assay [10], in [11], in assay [12] and in assay [13] was inactive. The outcome in [14], in assay [15], in assay [16], in [17], in assay [18] and in assay [19] was inactive.
`CN1CCCC1=O`: the result in assay [1], in assay [2], in assay [3], in [4], in [5] and in [6] was inactive. For the same compound, the call in assay [7], in assay [8], in assay [9], in assay [10], in [11] and in [12] was inactive. The compound was classed as inactive in assay [13], in assay [14], in [15], in [16], in assay [17] and in assay [18]. For the same compound, in assay [19], the result was inactive.
For the compound `O=C(O)Cc1ccccc1Nc1c(Cl)cccc1Cl`, the outcome in [1], in assay [2], in assay [20], in assay [3], in assay [6] and in assay [7] was inactive. Besides, the result in assay [8], in assay [10], in assay [12], in assay [13], in assay [14] and in assay [15] was inactive. For the same compound, the compound was called inactive in [16], in assay [17], in assay [18] and in assay [19]. For the same compound, the values for the AC50 in assay [4], in assay [5] and in [11] were 68.7 µM (active), 67.3 µM (active) and 176 µM (active), respectively.
On to `Cc1ccc2ncccc2c1`, for which the outcome in assay [1], in assay [2], in assay [20], in [3], in assay [4] and in [5] was inactive. The call in assay [6], in [7], in [8], in assay [10], in assay [11] and in assay [12] was inactive. For the same compound, the result in [13], in assay [14], in [15], in assay [16], in assay [17] and in assay [18] was inactive. The compound was classed as inactive in assay [19].
Regarding `CC(C)c1ccc(C(=O)N=C(N)N)cc1S(C)(=O)=O`, the compound was classed as inactive in assay [1], in assay [2], in assay [3], in assay [4], in [5] and in assay [6]. The compound was called inactive in assay [7], in assay [8], in assay [9], in assay [10], in assay [11] and in [12]. The outcome in assay [13], in assay [14], in [16], in [17], in assay [18] and in [19] was inactive. Further, the AC50 in assay [15] is 71.7 µM (active).
